Bioassay records: PubChem, National Center for Advancing Translational Sciences (NCATS)
SMN2 splice enh = SMN2 splice variant enhancement. 210,000 compounds, 2.8% hits. AID 1458. HEK293 SMN2-luciferase splicing reporter, luminescence, 30-36 h. Potency, µM (series often up to 46.1 µM), actives largely listed as activators; also: nearly all actives have a fitted effect of over 55% in size
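qHTS luciferase splicing reporter: luminescence rises when SMN2 exon 7 is included in transfected HEK293 cells. Compound exposure lasted 30-36 h at 37C, with 4.5 mM final sodium butyrate as control, followed by a ONE-Glo read.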
ELG1 DNA repair = blocks ELG1-dependent DNA repair in HEK293T cells. 330,000 compounds, 2.3% hits. HEK293T ELG1-luciferase reporter, luminescence, 16 h; DNA damage induced by 5-fluorouridine. Potency, µM (titrated, usually from 46.1 µM), most hits filed as inhibitors; also: nearly all actives have a fitted effect of over 55% in size
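DMSO vehicle served as the neutral condition. Each well held 2,000 cells given 5-fluorouridine plus compound; after 16 hr at 37 °C/5% CO2, ONE-Glo was added and luciferase measured 30 min later.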
Rab9 prom act = Rab9 promoter activation; Potency, µM (series often up to 9.22 µM), usual class: activators; Huh7 Rab9 promoter-luciferase reporter, luminescence, 24 h; AID 485297; 320,000 compounds, 2.8% hits; also: nearly all actives have a fitted effect of over 60% in size
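Huh7 reporter line, Rab9 promoter upstream of luciferase. Compound exposure 24 h at 37 °C in reduced-serum medium with 10% FBS. Read-out: luminescence.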
FLuc counter = inhibits or activates purified firefly luciferase, miR-21 counter-screen. P08659. purified FLuc, Km substrates, luminescence inhibition. Potency, µM (top dose mostly 57.5 µM), hits mostly inhibitors. 360,000 compounds, 6.9% hits; also: nearly all actives have a fitted effect of over 55% in size
Target sequence (P08659 whole entry, looked up): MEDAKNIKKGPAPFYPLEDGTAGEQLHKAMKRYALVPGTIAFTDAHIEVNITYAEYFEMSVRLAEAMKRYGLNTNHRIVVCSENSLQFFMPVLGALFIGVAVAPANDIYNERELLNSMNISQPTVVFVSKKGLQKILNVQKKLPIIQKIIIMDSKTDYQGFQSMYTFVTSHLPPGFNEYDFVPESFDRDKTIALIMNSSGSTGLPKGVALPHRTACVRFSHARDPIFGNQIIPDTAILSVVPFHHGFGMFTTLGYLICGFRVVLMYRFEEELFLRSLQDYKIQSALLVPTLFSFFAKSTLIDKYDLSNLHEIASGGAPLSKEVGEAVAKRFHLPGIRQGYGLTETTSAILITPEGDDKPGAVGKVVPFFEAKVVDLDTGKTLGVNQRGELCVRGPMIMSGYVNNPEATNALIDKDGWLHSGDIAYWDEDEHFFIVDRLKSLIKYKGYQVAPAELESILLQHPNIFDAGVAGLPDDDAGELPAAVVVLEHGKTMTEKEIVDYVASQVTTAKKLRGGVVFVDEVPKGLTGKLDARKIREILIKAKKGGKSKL
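Purified P. pyralis luciferase (10nM final) with 10uM D-luciferin and 10uM ATP (Km levels) in 50mM Tris acetate pH 7.5, 10mM Mg acetate, 0.01% Tween-20, 0.05% BSA; qHTS 6-point titration, ~60 µM downward; luminescence read.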
ELG1 genotox = inducers of genotoxicity in HEK293T ELG1-luciferase cells; 330,000 compounds, 1.3% hits; Potency, µM (doses to about 46 µM), most hits filed as activators; AID 504466; HEK293T ELG1-luciferase reporter, luminescence, 16 h; also: nearly all actives have a fitted effect of over 60% in size
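DMSO vehicle served as control against compound-treated ELG1-luciferase HEK293T cells; exposure lasted 16 hr at 37 °C and 5% CO2, followed by ONE-Glo luminescence detection after 30 min.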
NPC1 prom act = activators of NPC1 promoter | AID 485313 | Potency, µM (top dose mostly 9.22 µM), actives largely listed as activators | 320,000 compounds, 2.4% hits | Huh7 NPC1 promoter luciferase reporter, 24 h; also: nearly all actives have a fitted effect of over 60% in size
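In 1536-well qHTS, Huh7 cells harboring an NPC1 promoter–luciferase construct received compound for 24 h; activation was quantified by luminescence following luciferase reagent addition.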
A number is an active result; n = inactive; u = inconclusive; x = no result given; [ ] = dose if it differs, or a comment. Hits are enriched below; roughly 9.2% of the tested compounds scored in any of these assays. Calls follow the shape of the dose curve; as a rule, active = well fitted curve in the direction sought with a large enough effect; inconclusive = small, poorly fitted or top-dose-only effect, or another doubt; inactive = no such curve, though single readings can be large; an effect the other way counts as inactive or inconclusive.

SMILES | SMN2 splice enh | ELG1 DNA repair | Rab9 prom act | FLuc counter | ELG1 genotox | NPC1 prom act
CCCc1nn(C)c(C(=O)Nc2cccc(Cl)c2)c1Cl | n | u | u | 21.3µM | u | n
CCC(C)NC(=O)C1CCCN(c2nc(C)cc(OC)n2)C1 (stereo not drawn) | n | n | n | n | n | n
O=C(NCCc1ccccc1)c1ccc(-c2ccccc2C(F)(F)F)o1 | n | n | n | u | n | n
NS(=O)(=O)c1ccc(CCNC(=O)CNCCc2ccc(C(F)(F)F)cc2)cc1 | x | 21µM | n | n | n | n
CCCCCC(=O)N/N=C/c1ccc(N(C)C)cc1 | u | u | u | 12µM | u | u
CC(=O)c1sc(N/N=C\c2ccc(Br)cc2)nc1C | u | u | u | 5.36µM | u | u
CC(=O)C1=C(c2ccc(Br)cc2)N(C(C)=O)n2c(nnc2C2CCCCC2)S1 | x | x | x | n | x | x
O=C(CN1C(=O)C2CCCCC2C1=O)OCC(=O)c1ccc(F)cc1 (stereo not drawn) | x | n | n | n | n | n
Cc1oc(-c2ccc(Cl)cc2)nc1CS(=O)CC(=O)NCc1ccc2c(c1)OCO2 (stereo not drawn) | x | u | n | n | n | n
O=C1CC(/C=C/c2cccnc2)=Nc2ccccc2N1 | n | u | n | n | n | n
CC1CCc2c(sc(NC(=O)CN3CCN(C(=O)c4ccco4)CC3)c2C#N)C1 (stereo not drawn) | n | 16µM | n | u | n | n
COc1cccc(-c2nnc3sc(-c4cccs4)nn23)c1 | u | n | 2.8µM | u | n | 3.2µM
Cc1cc(C(=O)N/N=C/c2sccc2C)no1 | u | u | n | u | n | n
CCN(CC(=O)NC(=O)Nc1ccccc1F)Cc1ccccc1 | x | n | n | n | 18µM | n
CC(C)(C)c1ccc(C(=O)Nc2cccc(-n3cnnn3)c2)cc1 | x | u | u | 0.6µM | n | u
O=C(COc1ccc(Cl)cc1Cl)N1CCCCCC1 | n | u | n | u | n | n
CC1=C(CO)C(=O)OC([C@@H](C)C2CC[C@H]3C4C[C@H]5O[C@]56[C@@H](O)C=CC(=O)[C@]6(C)C4CC[C@]23C)C1 (stereo partly drawn) | x | 9.2µM | n | n | n | n
CCOc1ccc(NC(=O)c2ccccn2)cc1 | 0.79µM | u | 0.13µM | 0.48µM | u | u
O=C(CNc1cccc(F)c1)N1CCc2ccccc2C1 | x | u | 4.5µM | 13µM | u | 3.2µM
O=C1CC[C@@]23CCCN2C(=O)CCCC3C1 (stereo partly drawn) | x | u | x | x | n | x
O=c1sc2ccccc2n1CCCOc1ccccc1 | u | u | 2.5µM | 11µM | n | 3.2µM
COc1ccc(NC(=O)CSc2oc(-c3ccco3)nc2S(=O)(=O)c2ccccc2)c(OC)c1 | n | x | x | n | x | x
Cc1nn(Cc2c(Cl)cccc2Cl)c(C)c1NC(=O)/C=C/c1cnn(C)c1C | n | u | n | n | n | n
COc1ccc(/C=N/NC(=O)c2nonc2N)cc1OC | x | n | n | u | n | n
CCOc1ccc(Nc2nc(Cl)nc(NCCO)n2)cc1 | n | n | n | n | n | n
SMILES | SMN2 splice enh | ELG1 DNA repair | Rab9 prom act | FLuc counter | ELG1 genotox | NPC1 prom act
CCCc1ccc2oc(C(=O)N3CCC[C@H]3CO)c(C)c2c1 | x | u | 3.2µM | 11µM | u | 6.3µM
CN(C)c1ccc(/C=N\Nc2ccccn2)cc1 | x | u | 0.63µM | 0.95µM | 5.2µM | 0.89µM
Cc1cc(-c2ccc(C(C)C)c(S(=O)(=O)NCCN3CCC(C)CC3)c2)on1 | x | n | n | n | n | n
Cc1ccc(CNc2ncnc3c2cnn3-c2ccc(Cl)cc2)cc1 | x | x | x | n | x | x
CCN1C(=O)c2cccc3c(S(=O)(=O)NCC4CCCO4)ccc1c23 (stereo not drawn) | x | u | n | n | 15µM | n
CCOC(=O)C12CC1/C(=N\O)c1ccccc1O2 (stereo not drawn) | n | x | x | x | x | x
CC(C)(C)C1CCC(=NNc2nc3ccccc3[nH]2)CC1 (stereo not drawn) | n | n | n | 13µM | n | n
COc1cc(-c2cc(=O)c3c(O)cc(O)cc3o2)ccc1O | x | u | n | 15µM | u | n
